# PG9 Ab binder = PG9 antibody binding by small molecule | TR-FRET gp120-PG9 antibody binding | inhibition, % at 6.7 µM | 360,000 tested, 0.43% active | AID 624416; in the data active = inhibition above about 8.5%
# rCAG binder = binds r(CAG) RNA repeats; r(CAG) RNA repeat, TO-PRO-1 dye displacement fluorescence; inhibition, % at 3 µM; 370,000 tested, 1.3% active;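 active = inhibition above the plate cutoff, the mean of all test compounds on that plate plus 3 SD, cut at about 35% in these data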;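 note: 0% = DMSO alone and 100% = 100 µM mitoxantrone as full dye displacement; higher means more dye released from RNA so lower well fluorescence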
# Exocytosis inh = lytic granule exocytosis inhibition. 360,000 tested, 0.66% active. inhibition, % at 10 µM. TALL-104 LAMP-1 surface exposure, flow cytometry; cells stimulated with thapsigargin and PMA. AID 651702;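 active = inhibition above about 55%, limit read from the data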
# ABCB6 inh MLPCN = human ABCB6 transporter inhibition; 360,000 tested, 0.19% active; fluorescence ratio to DMSO, % at 10 µM; K562-ABCB6 porphyrin accumulation, flow cytometry, 1 h; stronger effect = lower value; AID 602162;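 active = fluorescence ratio to DMSO below 75%, the collection mean minus 3 SD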;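 note: signal is porphyrin accumulated inside mitochondria; 100% equals median channel fluorescence of DMSO control wells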
# rCAG binder conf = r(CAG) RNA repeat binding, confirmation | shares compounds with rCAG binder | AID 652065 | TO-PRO-1 dye displacement fluorescence | 4,300 tested, 70% active | inhibition, % at 3 µM;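 active = inhibition above a per-plate cutoff, the mean inhibition of sample wells plus 3 SD, cut at about 35% in these data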;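 note: loss of TO-PRO-1 fluorescence as compound displaces dye from 1x1 AA loop RNA; 0% = DMSO only wells and 100% = 100 µM mitoxantrone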
# DNA CAG counter = counter-screen for rCAG RNA binders: DNA CAG dye complex inhibitors; shares compounds with rCAG binder; d(CAG) DNA oligo TO-PRO-1 dye displacement, fluorescence; inhibition, % at 3 µM; 4,300 tested, 94% active; AID 652068;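 active = inhibition above its plate's cutoff, the mean test-well inhibition plus 3 SD, cut at about 4.8% in these data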;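 note: 0% = DNA dye mix with DMSO and 100% = 100 µM mitoxantrone; hits displace the dye from DNA and so lower well fluorescence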
# dCAG dye DR = disrupts DNA CAG TO-PRO-1 complex in dose response | shares compounds with rCAG binder | DNA CAG/GTC duplex TO-PRO-1 dye displacement fluorescence | IC50, µM | 250 tested, 20% active; in the data active = IC50 below about 10 µM
# * hit, by the source's call; i = inactive; . = no result given. Shown are actives, neighbours in structure and some others; about 2.5% of the full set was active somewhere.
SMILES,PG9 Ab binder,rCAG binder,Exocytosis inh,ABCB6 inh MLPCN,rCAG binder conf,DNA CAG counter,others
CCOC(=O)C1=C(O)/C(=C/c2ccc(CNC(=O)C(=O)Nc3ccc(C)cc3)o2)N=C1C,0,49*,-3,99,23,11*,
CC1Cc2ccccc2N1C(=O)CSc1nnc(N)s1 (stereo unspecified),0,6,-1,99,.,.,
Cn1nc(C(=O)OCC(=O)Nc2cccc(S(=O)(=O)N3CCCC3)c2)c2ccccc2c1=O,0,7,-1,97,.,.,
Oc1ccc2ccccc2c1/C=N/Nc1ccccc1,-2,14,7,108,.,.,
Cc1cccc(S(=O)(=O)NC(=O)C2(C)CCN2C(=O)Cc2ccc(C(C)(C)C)cc2)c1 (stereo unspecified),3,40*,2,94,34,7.5*,
c1ccc(-c2sc3ccccc3c2-c2ccc(OCCN3CCOCC3)cc2)cc1,.,.,-3,83,.,.,
Cc1nnc2sc(SCC(=O)Nc3cccc(Cl)c3)nn2c1=O,-1,-1,-2,93,.,.,
O=C(O)/C=C/c1cn(-c2ccccc2)nc1-c1cc2ccccc2o1,-1,67*,2,100,73*,26*,dCAG dye DR=i
CCn1c(=N)n(CC(=O)c2ccc(Br)s2)c2ccccc21,1,15,-1,99,.,.,
O=C(Nc1ccccc1C(=O)O)c1cccc(NC(=O)c2ccccc2Cl)c1,-2,34,-4,99,.,.,
Cc1nc(SC(C)C(=O)Nc2cccc(C(F)(F)F)c2)c2c(C)c(C(=O)O)sc2n1 (stereo unspecified),1,37*,4,102,60*,21*,
COc1cc(C(=O)Nn2c(C)nc3ccccc3c2=O)cc(OC)c1OC,2,-2,-3,97,.,.,
C[C@H]1CN([C@@H](C)CO)C(=O)CCCn2cc(nn2)CO[C@@H]1CN(C)S(=O)(=O)c1cn(C)cn1,-1,-1,.,.,.,.,
Cc1ccc(NC(=O)COCC(=O)Nc2ccc(C)cc2)cc1,0,-4,-12,102,.,.,
CCOc1ccccc1-n1c(SCC(=O)Nc2ccccc2C(=O)O)nc2ccccc2c1=O,2,35*,-4,97,30,7.8*,
CCN1C(=O)/C(=C2\SC(=S)N(NC(=O)c3ccccc3O)C2=O)c2ccccc21,0,77*,2,99,86*,58*,
COC(=O)c1ccc(CN(c2ccc(C(=O)O)c(O)c2)S(=O)(=O)c2ccc(Cl)c([N+](=O)[O-])c2)cc1,-2,43*,2,100,52*,18*,
Cc1sc2nc(SCc3ccc(C(=O)O)cc3)n(Cc3ccco3)c(=O)c2c1C,1,55*,8,91,57*,20*,
Cc1ccc(C)c(OCC(=O)Nc2ccc(S(=O)(=O)Nc3onc(C)c3C)cc2)c1,-3,48*,-4,102,46*,13*,
CCc1ccc([C@@H]2CC=C(C(=O)O)[C@H](c3ccccc3F)N2S(=O)(=O)c2ccc(C)cc2)cc1,2,69*,-1,98,73*,35*,
CC(C)(C#N)NC(=O)C1CCCN1S(=O)(=O)c1ccc2ccccc2c1 (stereo unspecified),1,-1,1,79,.,.,
COc1ccc(NC(=O)CSc2nnc(-c3cccs3)n2N)cc1S(N)(=O)=O,2,2,-8,96,.,.,
CC(C)=CCC[C@H](C)CC1Cc2[nH]c(=S)[nH]c(=O)c2C(c2ccc(Cl)cc2)O1 (stereo partly specified),-1,35*,-1,93,42*,16*,
Cc1ccc2nc(NC(=O)C3CCN(S(=O)(=O)c4cccs4)CC3)sc2c1,-2,13,1,95,.,.,
CCC1(c2ccccc2)NC(=O)N(CC(=O)NNC(=O)c2ccc(F)cc2)C1=O (stereo unspecified),-3,-1,13,99,.,.,
CCn1cc(CN2CCC(n3nccc3NC(=O)CCc3ccccc3)CC2)cn1,-2,-4,7,98,.,.,
O=C(Nc1ccccc1O)c1c(O)c2c([nH]c1=O)CCCC2,-2,44*,7,97,40*,27*,
COC(=O)[C@]12C[C@H](CC(=O)NCCCN3CCCC3=O)C(=O)N(Cc3cccc4ccccc34)C1=C[C@H](C1CCCC1)O[C@@H]2C,.,4,.,.,.,.,
Cc1ccccc1OCC(=O)N/N=C/c1sc(=O)n(Cc2cccc(C(=O)O)c2)c1Cl,0,46*,2,91,40*,11*,
